Assay outcomes from PubChem BioAssay.
Sampled rows, rich in hits. Any-hit rate of the full collection: about 32%.
CYP2C19 act: increases human CYP2C19 enzyme activity; 96,000 tested, under 10 active; activation factor at 5 µM; P33261; recombinant CYP2C19, luciferin-H EGE luminescence; hits give high values; 0 = fully inhibited enzyme, 1 = untreated enzyme;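 active = activation factor of at least 2 at 5 µM in the primary screen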;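 note: 0 = wells with 2.5 mM tranylcypromine and 1 = vehicle-only wells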
Target sequence (P33261 whole entry, looked up): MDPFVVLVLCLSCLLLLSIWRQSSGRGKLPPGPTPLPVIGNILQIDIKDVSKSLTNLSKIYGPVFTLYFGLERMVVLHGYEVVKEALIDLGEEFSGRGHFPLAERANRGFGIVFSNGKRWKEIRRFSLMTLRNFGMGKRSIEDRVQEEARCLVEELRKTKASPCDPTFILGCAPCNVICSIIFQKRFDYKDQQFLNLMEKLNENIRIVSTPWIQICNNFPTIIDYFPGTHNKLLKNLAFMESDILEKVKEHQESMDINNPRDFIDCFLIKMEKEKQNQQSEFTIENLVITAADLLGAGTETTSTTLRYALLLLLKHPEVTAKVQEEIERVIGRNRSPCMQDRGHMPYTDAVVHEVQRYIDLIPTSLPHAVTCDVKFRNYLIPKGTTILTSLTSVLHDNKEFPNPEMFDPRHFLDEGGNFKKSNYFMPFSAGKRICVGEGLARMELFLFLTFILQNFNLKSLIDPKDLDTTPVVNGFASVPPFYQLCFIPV
PostGolgi ctrl: yeast control strain growth, post-Golgi counter-screen; inhibition, % at 10 µM; efflux-deficient yeast background strain, growth absorbance A615, 16 h; hit rate 5% among 98,000
CYP2C9 inhib: inhibitors of human CYP2C9; P11712; CYP2C9 Supersomes, luciferin-H conversion, luminescence; inhibition, % at 5 µM; hit rate 20% among 96,000; AID 777;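 active = blocking of liver enzyme CYP2C9 beyond about 50% at 5 µM, limit read from the data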
CYP2C9 act: CYP2C9 (human) activation; P11712; recombinant CYP2C9, luciferin-H conversion, luminescence; hits give high values; factor 1 = untreated enzyme, 0 = blocked; activation factor at 5 µM; hit rate 1.4% among 96,000;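 active = activation factor of 2 or more for CYP2C9 at a 5 µM dose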;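 note: 0 = sulfaphenazole-blocked wells and 1 = vehicle-only wells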
CYP2C19 inhib: blocks human cytochrome P450 2C19; AID 778; hit rate 21% among 96,000; CYP2C19 Supersomes, luciferin-H EGE luminescence, 30 min; P33261; inhibition, % at 5 µM;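 active = CYP2C19 inhibition above a set limit at 5 µM in the primary screen, cut at about 50% in these data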;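 note: plate controls were negative control wells for no effect and 2.5 mM tranylcypromine positive control for full effect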
PostGolgi yeast: growth inhibition of a yeast mutant, post-Golgi transport screen; post-Golgi transport phenotypic cell assay; inhibition, % at 10 µM; hit rate 0.9% among 98,000;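 note: yeast cells grown in 1536-well plates; yeast grown about 18 h at 30C before absorbance read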
* = called active by the depositor; · = no result shown. Cut-off read from the data, not from the text of the source, unless noted: active = inhibition above about 30%; inactive = the rest.

SMILES	CYP2C19 act	PostGolgi ctrl	CYP2C9 inhib	CYP2C9 act	CYP2C19 inhib	PostGolgi yeast
Cc1nc2ccc(NS(=O)(=O)c3c(C)c(C)cc(C)c3C)cc2s1	0.7	36*	74*	0.3	35	10
COC(=O)c1cn(CC(=O)NCc2ccco2)c2ccccc12	0.1	4	30	0.7	92*	9
O=C1NC(c2ccccc2)=C(c2ccc3ccccc3n2)C(c2ccncc2)N1 (stereo not given)	0.2	6	89*	0.1	83*	6
CC1CN(C(=O)N2c3ccccc3Sc3ccccc32)C(C)CC1=O (stereo not given)	0.5	37*	34	0.7	48	-1
COc1cc(C)c(CNc2ccc(OC)c(OC)c2)cc1C	0	-18	48	0.5	97*	14
CC(C)C(NC(=O)C1CCCCC1)C(=O)Nc1ccncc1 (stereo not given)	0	3	92*	0.1	96*	3
CCOC(=O)C1C2C=CC3(CN(c4ccc(Cl)c(F)c4)C(=O)C13)O2 (stereo not given)	·	2	·	·	·	0
O=C(C(=O)N1CCCc2ccccc21)c1c[nH]c2ccccc12	0.3	16	-47	1.5	67*	-6
CCN(CC)S(=O)(=O)c1cc(C(=O)Nc2nncs2)c(Cl)cc1Cl	1	11	17	0.8	0	-3
COc1ccc(/C=C/C(=O)c2nc3ccccc3n2CC(=O)c2ccc(OC)cc2)cc1	0.6	24	28	0.7	39	2
COc1ccc(-n2c(SCC(=O)N3CCCCC3C)nnc2-c2cccnc2)cc1 (stereo not given)	0.6	-2	43	0.6	42	0
Cc1ccc(NC(=O)N2CCC(=O)N2)cc1	1.1	-2	-5	1	-10	24
CCOC(=O)C(/C=C(\C#N)C(=O)OCC)=C(/N)N1CCN(c2c(C)cccc2C)CC1	0.8	10	-10	1.1	16	9
O=C(NCc1ccccc1)c1ccc2nc(-c3ccco3)c(-c3ccco3)nc2c1	0.6	13	77*	0.2	36	3
Cc1ccc(-c2noc(CN(C(=O)C(c3ccccc3)c3ccccc3)C(C)C)n2)cc1	0.8	12	66*	0.3	22	-2
COCCCNC(=O)CN1C(=O)CSc2ncccc21	0.7	-4	-5	1.1	30	-1
CCSc1nc(-c2ccco2)ccc1C#N	1	26	27	0.7	-1	2
Cc1ccc(SCCCn2cncn2)cc1	0.2	-9	31	0.7	84*	2
CN(C(=O)NC(=O)C1=C(N2CCOCC2)/C(=C/c2ccccc2)CC1)S(C)(=O)=O	0.8	12	6	0.9	19	-1
Cc1ccccc1NC(=O)CSc1nc(Nc2ccccc2)nc(N2CCOCC2)n1	0.5	5	62*	0.4	49	-8
COc1ccc(OC)c(-n2c(-c3cc(-c4ccc(F)cc4)n[nH]3)n[nH]c2=S)c1	0.6	-2	-11	1.1	35	-3
Cc1noc(NS(=O)(=O)c2ccc(N/C=C/C(=O)c3ccncc3)cc2)c1C	1.1	5	51*	0.5	-8	5
O/N=C/c1cc(Cl)ccc1OCc1ccccc1Cl	0.8	30	61*	0.4	21	7
Cc1ncsc1C(=O)Nc1nc2c(s1)CCCC2	0.3	12	19	0.8	66*	1
O=C1c2sc3nc4ccccc4n3c2C(=O)N1c1ccccc1Cl	1.1	7	60*	0.4	-10	0
SMILES	CYP2C19 act	PostGolgi ctrl	CYP2C9 inhib	CYP2C9 act	CYP2C19 inhib	PostGolgi yeast
CCCCOc1nc2ccccc2nc1C(C#N)S(=O)(=O)c1ccccc1 (stereo not given)	0.2	10	77*	0.2	78*	-9
COc1ccccc1CN1CCN(C(CC(C)C)c2nnnn2Cc2cccs2)CC1 (stereo not given)	0.1	17	58*	0.4	92*	-3
COc1ccc2nc(C(F)(F)C(F)(F)F)c(C#N)c(N)c2c1	1	19	26	0.7	2	2
C=CCNC(=O)COC(=O)c1cc(S(=O)(=O)N2CCOCC2)ccc1N1CCCCC1	1	5	4	1	-3	4
CCOC(=O)C1CCCC(NS(=O)(=O)c2ccc(NC(C)=O)cc2)C1 (stereo not given)	0.4	16	77*	0.2	58*	-1
NNC(=O)c1cccc(COc2ccccc2Br)c1	0	9	78*	0.2	98*	-3
CC1CCC(C(C)C)C(OC(=O)CSc2n[nH]c(=O)[nH]c2=O)C1 (stereo not given)	1.1	12	-2	1	-12	1
O=C(CN1CCCc2ccccc21)NCc1ccc2c(c1)OCO2	0	·	30	0.7	99*	·
CCOC(=O)c1cnc(SCc2ccc(C(C)(C)C)cc2)nc1N	1.1	2	70*	0.3	-6	-7
COc1ccc(OC)c(N=c2oc3c(OC)cccc3cc2C(=O)NCc2ccco2)c1	0.6	·	50*	0.5	45	·
COC(=O)c1cnn(C(=O)c2ccccc2Br)c1N	0.6	8	-3	1	37	-11
CCOC(=O)CC1Sc2ccccc2NC1=O (stereo not given)	0.6	0	-14	1.1	38	-1
O=C(CCSc1nnc(-c2ccco2)o1)Nc1ccccc1	0.2	18	28	0.7	79*	-1
O=C(c1ccc(F)cc1)N1CCN(c2cc(=O)[nH]nc2-c2ccccc2)CC1	1.1	1	-15	1.1	-13	-5
COc1ccc(S(=O)(=O)Nc2ccc3c(c2)COC3=O)cc1OC	0.2	12	39	0.6	84*	7
CCCCOc1ccc(-c2nc(-c3cccnc3)no2)cc1	0.8	3	14	0.9	16	1
COc1ccccc1NC(=O)CSc1nnc(-c2ccc(C)cc2)o1	1	·	-1	1	-1	·
CCN(CC)c1ccc(/C=N/N2CCN(Cc3cccc4ccccc34)CC2)c(O)c1	1	0	6	0.9	0	2
CCCCN(CC)Cc1ccc(CNC(=O)Nc2ccc(F)cc2)o1	0.8	8	37	0.6	22	-6
Cc1ccc(-c2cc(C(=O)NC3=NCCS3)c3cc(Br)ccc3n2)o1	0.5	-4	20	0.8	52*	-3
CCC(C)N1CC23C=CC(O2)C(C(=O)OCc2ccccc2)C3C1=O (stereo not given)	1.1	16	47	0.5	-5	6
Cn1c(SCc2cccnc2)nnc1-c1c[nH]c2ccccc12	0.2	2	49	0.5	83*	6
